target: CADM4; experiment: pooled miR-30 sensor sort-seq; sequence = guide strand; details: shRNA

| Sequence | sensor-assay potency score (higher = more potent) |
| --- | --- |
| TGGATGACAACTATGGACCCAT | -0.33 |
| TTGAAGAAGAGGGTCTGCCGGG | 0.128 |
| TTACGGTCCACACGAAACCGTA | -1.33 |
| TATGATCAGAAACACCAGCAGC | -1.06 |
| TTCTGCCGTACCGAGCACCAGA | -1.21 |
| TTCTCTGTCTGTACTTCCTGTC | -0.0405 |
| TTTCAGCTCCTTGCGGTCCCGG | -0.888 |
| TTATTGGACGCCTCGCAAGTGT | -0.6 |
| TCTGTCTGTACTTCCTGTCCTG | 0.306 |
| ACATATGATCAGAAACACCAGC | -1.09 |

target: CALB1; experiment: as above; details: shRNA

| Sequence | sensor-assay potency score (higher = more potent) |
| --- | --- |
| TTCGGTACAGCTTCCCTCCATC | -0.593 |
| TTCTCTGACAGTAAGTTTGTTG | -0.382 |
| TATTCTTCTCGCACAGATCCTT | 0.132 |
| ATTCTTCTCGCACAGATCCTTC | -1.06 |
| TTAGATACAGTGTATCACTAGC | 0.553 |
| TTCCCTTGTCACATCAACTTGA | 0.335 |
| TATGTATCCATTGCCGTCCTGA | -0.391 |
| TTAGGTCTGTATACTCGGCTAA | -0.144 |
| TTATTTTTTAGATACAGTGTAT | -0.499 |
| AAACAGTATAGAAACAAGCTGA | -0.0132 |
| TAAGCTTAGAAATATTTTGTGG | -0.267 |
| TAAGCATAGACTTTCTTCTTTT | -0.786 |
| TATTTTTCCATCATCTCTTTGC | -0.281 |
| TATAAAAGAAAATACAGCCTAC | -0.236 |
| TTTGTGTCATCAACAGTCTTGT | 0.294 |
| TGTAATATTATTAATATCCAGA | -0.351 |
| TTGATTGGTAAACTAAATCTGT | -0.119 |
| TTTTGTGTCATCAACAGTCTTG | 0.226 |
| TAAATCTGTAATGAGACTGTTA | 0.457 |
| ATTATTAATATCCAGATCCTGT | -0.387 |
| TAGGTCTGTATACTCGGCTAAT | -1.02 |
| TGTCACATCAACTTGAACCGAT | 0.787 |
| TTTAAGAAGAAAATTCTCCTGC | 1.04 |
| TCTTGTTCAACTATATTTGTGA | 0.29 |

target: CAMK2N1; experiment: as above; details: shRNA

| Sequence | sensor-assay potency score (higher = more potent) |
| --- | --- |
| AATAACAACCCGCTTGCTCCGG | -0.79 |
| ATCTTCAATAACAACCCGCTTG | -0.788 |
| TATCATCTTCAATAACAACCCG | -0.355 |
| TTCAGCACGTCATCAATCCTAT | -0.353 |
| TCTTCAATAACAACCCGCTTGC | -0.41 |

Reference: the OligoGym collection
